Records with an inconclusive call do not appear. Calls of active or inactive are those of the source. Unless noted, the call rests on the fitted dose curve.
Experiments:
[1] = Nuclear factor erythroid 2-related factor 2/antioxidant responsive element (Nrf2/ARE) small molecule agonists: qHTS cell viability counter screen in human keratinocytes (AID 1919968; active means well fitted curve in the direction sought with a large enough effect in the repeat runs; an effect the other way counts as inactive or inconclusive; further: nearly all actives have a fitted effect of over 55% in size)
Summary of the method: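 Fluorescence read-out from CellTiter-Fluor after 1 h at 37 C. Wells held HaCaT-derived ARE-luciferase reporter cells (1,500/well) treated 23 h with DMSO-dissolved compounds. Run in the same wells as the luciferase agonist read.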

[2] = target: Gonadotropin-releasing hormone receptor (Homo sapiens) (UniProt P30968); test: Human gonadotropin-releasing hormone receptor (GnRHR) small molecule agonists, calcium flux assay in GnRHR-HEK293 cells (AID 1920063); further: nearly all actives have a fitted effect of over 35% in size
Chain of Gonadotropin-releasing hormone receptor (Homo sapiens) (P30968 whole entry, looked up): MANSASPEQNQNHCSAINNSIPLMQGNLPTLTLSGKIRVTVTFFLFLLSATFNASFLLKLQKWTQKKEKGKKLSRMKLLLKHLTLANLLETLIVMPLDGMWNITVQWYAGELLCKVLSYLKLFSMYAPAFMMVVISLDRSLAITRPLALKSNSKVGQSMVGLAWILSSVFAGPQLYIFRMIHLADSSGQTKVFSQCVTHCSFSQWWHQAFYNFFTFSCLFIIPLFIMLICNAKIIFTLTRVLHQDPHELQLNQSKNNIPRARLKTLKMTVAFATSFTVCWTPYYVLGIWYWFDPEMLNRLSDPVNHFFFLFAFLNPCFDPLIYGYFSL
Summary of the method: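 Calcium-dye fluorescence, Ex/Em=480/540, recorded every 1 sec over 3 min after compound addition to GnRHR-HEK293 cells. Cells had been seeded 18 hours earlier and dye-loaded for 1 hour at 37 C. Fifteen concentrations, triplicates.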

[3] = target: KiSS-1 receptor (Homo sapiens) (UniProt Q969F8); test: Human kisspeptin (KISS1R) small molecule agonists, calcium flux assay in KISS1R-HEK293 cells (AID 1920064; active means well fitted curve in the direction sought with a large enough effect in the repeat runs; an effect the other way counts as inactive or inconclusive)
Chain of KiSS-1 receptor (Homo sapiens) (Q969F8 whole entry, looked up): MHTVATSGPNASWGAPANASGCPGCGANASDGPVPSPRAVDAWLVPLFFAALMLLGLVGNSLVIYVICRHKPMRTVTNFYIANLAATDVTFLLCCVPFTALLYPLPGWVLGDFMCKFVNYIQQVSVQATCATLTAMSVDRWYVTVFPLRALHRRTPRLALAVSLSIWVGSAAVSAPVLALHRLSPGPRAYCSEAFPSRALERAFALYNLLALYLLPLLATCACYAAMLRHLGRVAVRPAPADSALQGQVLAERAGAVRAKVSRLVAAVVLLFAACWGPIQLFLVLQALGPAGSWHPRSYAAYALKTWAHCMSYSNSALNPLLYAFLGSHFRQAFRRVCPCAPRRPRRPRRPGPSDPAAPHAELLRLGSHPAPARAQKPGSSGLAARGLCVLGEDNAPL
Summary of the method: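 Calcium flux read-out: kinetic fluorescence at Ex/Em=480/540, 1 s intervals over 3 min, after pin-tool compound addition to dye-loaded KISS1R-HEK293 cells. Fifteen concentrations, triplicates.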

[4] = G protein-coupled receptor (GPCR) small molecule agonists, calcium flux assay: HEK293 wild type cell line counter screen (AID 1920065)
Summary of the method: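 Agonist mode; 18 h seeding at 37 C, 1 h dye load at 37 C; compounds pinned from DMSO, ATP as positive control; kinetic fluorescence 480/540 nm, 3 min, 1 s reads; 15 concentrations, triplicate.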

[5] = p53 small molecule agonists, cell-based qHTS assay with human liver microsomes (AID 1963577)
Summary of the method: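 Compounds act here after metabolic activation: human liver microsomes and NADPH, both at 0.5 mg/mL final, were co-added to p53RE-bla cells. Incubation ran 16 h at 37 C, followed by LiveBLAzer detection.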

[6] = p53 small molecule agonists, cell-based qHTS assay with rat liver microsomes (AID 1963578)
Summary of the method: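 Read-out is beta-lactamase reporter fluorescence (LiveBLAzer, 2 h, room temperature, dark) in p53RE-bla cells treated 16 h at 37 C with compound, rat liver microsomes and NADPH, both 0.5 mg/mL final.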

[7] = p53 small molecule agonists, cell-based qHTS assay with human liver microsomes: qHTS cell viability counter screen (AID 1963579); further: nearly all actives have a fitted effect of over 45% in size
Summary of the method: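 Cells carrying the p53 response-element beta-lactamase reporter are treated for 16 h at 37 C with test compounds in the presence of human liver microsomes and NADPH (both 0.5 mg/mL final); ATP-based CellTiter-Glo luminescence then reports viability.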

[8] = p53 small molecule agonists, cell-based qHTS assay with rat liver microsomes: qHTS cell viability counter screen (AID 1963580); further: nearly all actives have a fitted effect of over 45% in size
Summary of the method: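 Rat liver microsome (0.5 mg/mL final) and NADPH (0.5 mg/mL final) co-incubation with compounds for 16 h at 37 C on HCT-116 p53RE-bla cells; cytotoxicity taken from intracellular ATP luminescence.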

[9] = p53 small molecule agonists, cell-based qHTS assay: qHTS cell viability counter screen (AID 1963581); further: nearly all actives have a fitted effect of over 45% in size; further: potency means the concentration at half of the fitted maximal effect
Summary of the method: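 Cytotoxicity read-out: ATP-based luminescence (CellTiter-Glo, 30 min RT) measured in the same wells as the p53 reporter assay, HCT-116 p53RE-bla cells, 16 h compound exposure at 37 C.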

[10] = p53 small molecule agonists, cell-based qHTS assay (AID 1963582; active means well fitted activation curve with a large enough effect in the signal ratio in the repeat runs, not every such curve was filed as active; the % refers to the signal ratio)
Summary of the method: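 Fluorescence intensity read-out of a beta-lactamase reporter under a p53 response element. Cells were exposed to DMSO-dissolved compounds for 16 h at 37 C, then developed with FRET substrate for 2 h at RT.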

[11] = target: 5-hydroxytryptamine receptor 2A (Homo sapiens) (UniProt P28223); test: 5-hydroxytryptamine receptor 2A (HTR2A) small molecule antagonists, cell-based qHTS assay (AID 1963586); further: nearly all actives have a fitted effect of over 45% in size
Chain of 5-hydroxytryptamine receptor 2A (Homo sapiens) (P28223 whole entry, looked up): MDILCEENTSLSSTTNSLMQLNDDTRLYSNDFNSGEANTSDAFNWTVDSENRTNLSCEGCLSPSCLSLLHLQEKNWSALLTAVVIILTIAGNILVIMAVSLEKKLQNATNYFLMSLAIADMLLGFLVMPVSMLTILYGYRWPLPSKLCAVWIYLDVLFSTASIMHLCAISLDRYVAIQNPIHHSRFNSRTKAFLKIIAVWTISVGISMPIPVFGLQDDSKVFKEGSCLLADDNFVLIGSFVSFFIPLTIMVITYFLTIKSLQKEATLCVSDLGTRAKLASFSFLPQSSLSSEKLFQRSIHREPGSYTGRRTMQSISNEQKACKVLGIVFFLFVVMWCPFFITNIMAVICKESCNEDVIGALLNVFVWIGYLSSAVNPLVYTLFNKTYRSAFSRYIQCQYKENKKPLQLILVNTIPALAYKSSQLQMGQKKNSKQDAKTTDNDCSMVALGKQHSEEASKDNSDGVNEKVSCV
Summary of the method: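 CHO cells stably expressing human HTR2A were plated for 18 h at 37 C, then loaded with calcium dye for 1 h. Compounds were preincubated 5 min at room temperature before DOI (4 nM solution) was added. Kinetic fluorescence was read for 3 min.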

[12] = target: 5-hydroxytryptamine receptor 2A (Homo sapiens) (UniProt P28223); test: 5-hydroxytryptamine receptor 2A (HTR2A) small molecule agonists, cell-based qHTS assay (AID 1963587); further: nearly all actives have a fitted effect of over 30% in size
Summary of the method: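 Kinetic calcium-flux fluorescence (2 min, 1 sec intervals) after compound addition in agonist mode. HTR2A-CHO cells were cultured 18 h, then dye-loaded 1 h at 37 C.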

[13] = target: Muscarinic acetylcholine receptor M1 (Homo sapiens) (UniProt P11229); test: Cholinergic receptor muscarinic 1 (CHRM1) small molecule agonists, cell-based qHTS assay (AID 1963589); further: nearly all actives have a fitted effect of over 35% in size
Chain of Muscarinic acetylcholine receptor M1 (Homo sapiens) (P11229 whole entry, looked up): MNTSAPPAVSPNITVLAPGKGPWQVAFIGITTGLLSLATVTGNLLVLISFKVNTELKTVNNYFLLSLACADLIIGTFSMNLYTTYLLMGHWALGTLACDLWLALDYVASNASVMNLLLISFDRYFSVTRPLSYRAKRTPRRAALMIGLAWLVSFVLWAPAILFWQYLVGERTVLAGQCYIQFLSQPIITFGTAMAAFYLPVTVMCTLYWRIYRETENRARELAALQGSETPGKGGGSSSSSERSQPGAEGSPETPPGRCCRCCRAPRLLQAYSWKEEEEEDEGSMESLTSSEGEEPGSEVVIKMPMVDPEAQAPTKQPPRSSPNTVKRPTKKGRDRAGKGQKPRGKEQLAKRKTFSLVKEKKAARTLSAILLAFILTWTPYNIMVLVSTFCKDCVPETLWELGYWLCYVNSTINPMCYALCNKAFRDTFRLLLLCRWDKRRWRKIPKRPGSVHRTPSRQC
Summary of the method: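 Calcium flux read-out: kinetic fluorescence at 1 sec intervals after pin-tool compound addition to dye-loaded CHRM1-CHO cells (human M1). Agonist mode; 15 concentrations tested in triplicate independent runs.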

[14] = cAMP Responsive Elements (CRE) small molecule antagonists, cell-based qHTS assay (AID 1963591; active means well fitted inhibition curve with a large enough effect in the signal ratio in the repeat runs, not every such curve was filed as active; the % refers to the signal ratio; further: potency means the concentration at half of the fitted maximal effect)
Summary of the method: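 HEK293T CRE-bla; 18 h preincubation; compound pin-transfer; NKH477 0.25 uM final, 3 h, 37 C; LiveBLAzer FRET substrate 2 h RT.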

[15] = target: Beta-2 adrenergic receptor (Homo sapiens) (UniProt P07550); test: Adrenergic beta2 receptor (ADRB2) small molecule antagonists, cell-based qHTS assay (AID 1963592); further: series mostly up to about 92 µM; nearly all actives have a fitted effect of over 50% in size
Chain of Beta-2 adrenergic receptor (Homo sapiens) (P07550 whole entry, looked up): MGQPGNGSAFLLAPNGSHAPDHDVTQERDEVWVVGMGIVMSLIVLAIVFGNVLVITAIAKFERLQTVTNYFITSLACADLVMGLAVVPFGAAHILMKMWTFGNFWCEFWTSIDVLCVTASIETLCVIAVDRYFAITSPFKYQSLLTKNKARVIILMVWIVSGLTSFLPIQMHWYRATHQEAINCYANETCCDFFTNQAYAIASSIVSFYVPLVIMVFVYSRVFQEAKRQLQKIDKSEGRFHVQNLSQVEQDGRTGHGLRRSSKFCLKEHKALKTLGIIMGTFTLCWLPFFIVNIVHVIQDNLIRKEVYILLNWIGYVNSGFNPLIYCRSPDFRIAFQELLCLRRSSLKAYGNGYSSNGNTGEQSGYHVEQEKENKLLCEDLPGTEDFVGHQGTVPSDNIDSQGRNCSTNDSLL
Summary of the method: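 Assay format: CHO-ADRB2 cells, 18-20hr seeding at 37C/5% CO2, then compound plus 1nM isoproterenol agonist mix for 0.5hr RT. Homogeneous time-resolved fluorescence cAMP detection after 1hr, expressed as 665/615 nm ratio.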

[16] = target: Beta-2 adrenergic receptor (Homo sapiens) (UniProt P07550); test: Adrenergic beta2 receptor (ADRB2) small molecule agonists, cell-based qHTS assay (AID 1963593);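 further: CHO cells stably overexpressing human ADRB2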
Summary of the method: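 CHO cells stably over-expressing ADRB2 were plated overnight at 37C, then dosed with compounds plus a stimulation mix containing 100uM IBMX and 25uM Ro-20-1724 for 0.5hr at room temperature. cAMP was measured by HTRF competition, 1hr.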

[17] = target: D(2) dopamine receptor (Homo sapiens) (UniProt P14416); test: Dopamine D2 receptor (DRD2) small molecule agonists, cell-based qHTS assay (AID 1963594); further: nearly all actives have a fitted effect of over 35% in size
Chain of D(2) dopamine receptor (Homo sapiens) (P14416 whole entry, looked up): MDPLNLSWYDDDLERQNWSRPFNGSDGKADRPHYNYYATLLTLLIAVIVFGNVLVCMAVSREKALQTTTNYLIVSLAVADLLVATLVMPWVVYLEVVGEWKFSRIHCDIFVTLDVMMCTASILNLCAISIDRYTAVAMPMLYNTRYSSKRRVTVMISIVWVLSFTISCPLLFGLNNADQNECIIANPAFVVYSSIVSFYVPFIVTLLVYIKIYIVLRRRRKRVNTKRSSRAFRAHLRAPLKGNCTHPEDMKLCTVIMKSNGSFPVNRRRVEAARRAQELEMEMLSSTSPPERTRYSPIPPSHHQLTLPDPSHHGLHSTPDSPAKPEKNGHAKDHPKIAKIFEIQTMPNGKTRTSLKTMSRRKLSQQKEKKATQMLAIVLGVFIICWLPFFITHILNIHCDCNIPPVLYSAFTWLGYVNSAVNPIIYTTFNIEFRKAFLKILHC
Summary of the method: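 cAMP accumulation in DRD2-HEK293 cells measured by HTRF after 1 h detection; compounds added 10 min before NKH477 (200nM […]) forskolin-analogue stimulation, 30 min at room temperature, with Ro20-1724 present at 0.1 mM final.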

[18] = target: D(2) dopamine receptor (Homo sapiens) (UniProt P14416); test: Dopamine D2 receptor (DRD2) small molecule antagonists, cell-based qHTS assay (AID 1963595; active means well fitted inhibition curve with a large enough effect in the signal ratio in the repeat runs, with a control signal flat; the % refers to the signal ratio)
Summary of the method: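 In this cell-based antagonist screen, compounds act for 10 min at room temperature before a 30 min challenge with 12 nM quinpirole and 200 nM NKH477. cAMP is quantified by HTRF competition in DRD2-HEK293 cells containing 0.1 mM Ro20-1724.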

[19] = target: Muscarinic acetylcholine receptor M1 (Homo sapiens) (UniProt P11229); test: Cholinergic receptor muscarinic 1 (CHRM1) small molecule antagonists, cell-based qHTS assay (AID 1963588); further: nearly all actives have a fitted effect of over 40% in size; further: potency means the concentration at half of the fitted maximal effect
Summary of the method: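 Compounds were tested at 15 concentrations in three independent runs. Dye-loaded CHRM1-CHO cells were exposed 5 min at room temperature before stimulation by acetylcholine added at 50nM. Intracellular calcium was read kinetically on FDSS for 3 min.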

[20] = cAMP Responsive Elements (CRE) small molecule agonists, cell-based qHTS assay (AID 1963590)
Summary of the method: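 Beta-lactamase reporter readout: LiveBLAzer B/G FRET substrate, 2 h at room temperature, added after 3 h compound treatment of CRE-bla HEK 293T cells at 37 C/5% CO2.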

Measured: Potency

CCCCCCC(O)CCCCCCCCCCC(=O)OC (stereo unspecified)
not listed: [19] | [20]
inactive: all other assays above

CO/N=C(\C(=O)N[C@@H]1C(=O)N2C(C(=O)O)=C(CSc3nc(=O)c(O)nn3C)CS[C@H]12)c1csc(N)n1
active: [19] 516 nM
not listed: [20]
inactive: all other assays above

CCCCCCCCOc1ccc(C(=O)O)cc1
not listed: [2] | [3] | [9] | [10] | [11] | [20]
inactive: all other assays above

CC(C)C(O)C(C)(C)CO (stereo unspecified)
active: [9] 3750 nM | [19] 487 nM | [14] 56200 nM
not listed: [16]
inactive: all other assays above

C/C=C(\C)C(=O)OCC/C=C\CC
not listed: [16]
inactive: all other assays above

CCCCN(CCCC)C(C(N)=O)c1ccc(OC)cc1 (stereo unspecified)
not listed: [11] | [16]
inactive: all other assays above

COc1ccc(-n2nc(C(F)F)cc2-c2ccc(S(C)=O)cc2)cc1 (stereo unspecified)
not listed: [14] | [20]
inactive: all other assays above

Oc1ccccc1C=NCc1ccccc1
not listed: [11]
inactive: all other assays above

CC(=O)[C@H]1CC[C@H]2[C@@H]3C=CC4=CC(=O)CC[C@@]4(C)[C@@H]3CC[C@]12C
not listed: [15] | [17] | [19] | [20]
inactive: all other assays above

CCC1(CO)COCOC1
not listed: [16] | [19]
inactive: all other assays above

Cc1ccc(NC(N)=O)cc1
not listed: [16] | [19]
inactive: all other assays above

COc1cc2nc(Cl)nc(N)c2cc1OC
not listed: [16] | [17] | [20]
inactive: all other assays above

COc1cc(C)ccc1O
not listed: [11] | [14] | [16]
inactive: all other assays above

O=C(O)C1(C(=O)O)CCC1.[NH2-].[NH2-].[Pt+2]
not listed: [9] | [13] | [14] | [16] | [17] | [19]
inactive: all other assays above

Cc1ccc(N(CCO)CCO)cc1
not listed: [8] | [16]
inactive: all other assays above

CCn1cc(C(=O)O)c(=O)c2cc(F)c(N3CCNC(C)C3)c(F)c21 (stereo unspecified)
not listed: [10] | [11] | [12] | [13] | [19] | [20]
inactive: all other assays above
